# KCNH2 3.1 inh: inhibitors of human KCNH2 3.1 potassium channel isoform; hit rate 0.95% among 340,000; activity change, % (tested at about 1.8 µM); U2OS KCNH2 3.1, thallium flux FluxOr; active compounds read low; AID 720553;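 active = maximum activity change below -70%; inconclusive = maximum activity change from -70% to -50%; inactive = maximum activity change above -50%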;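 note: thallium influx rate constant from kinetic fluorescence after stimulation buffer; % is set by controls: 0 for no effect and ±100 for the full control effect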
#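 FluxOr-based Tl+ influx in U2OS cells transduced with KCNH2 3.1 virus; rate constants normalized to DMSO controls.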
# TSG101-PTAP inh: blocks PTAP/TSG101 interaction to inhibit HIV-1 budding. 340,000 tested, under 10 active. AID 493005. Fluorescence polarization, FITC-PTAP peptide / Tsg101 binding. Potency, µM (top dose mostly 115 µM), for the others: at the top dose activity change, negative = inhibition, usual class: inhibitors. Q99816; active = well fitted inhibition curve with a large enough effect in the main read-out, with a control signal flat, not every such curve was filed as active; inconclusive = small, poorly fitted or top-dose-only effect, or effect the other way, or a change in a side signal; inactive = no such curve, though single readings can be large or run the other way; note: potency is the fitted concentration of half-maximal effect; % of control where 0% means no effect
#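 Steps: Tsg101 binding domain dispensed (10 uM final), compounds pinned in DMSO, FITC-labeled PTAP-motif peptide added (50 nM final); after 20 min binding at room temperature, polarization measured.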
# Tb PFK inh: inhibitors of T. brucei phosphofructokinase; O15648; T. brucei PFK, ADP-Glo luminescence; Potency, µM (titrated, usually from 57.5 µM), inactives show at the top dose activity, negative = inhibition, hits mostly inhibitors; hit rate 0.17% among 330,000; active = well fitted inhibition curve with a large enough effect; inconclusive = small, poorly fitted or top-dose-only effect, or effect the other way;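 note: potency is the fitted concentration of half-maximal effect; 0% = uninhibited 1x PFK enzyme wells and -100% = no-enzyme wells; nearly all actives have a fitted effect of over 60% in size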
#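 Activity is normalized to no-enzyme wells (full inhibition) and 1.25 nM enzyme wells (no inhibition). Reaction: 0.5 mM F6P, 0.1 mM ATP, 45 min RT, ADP-Glo luminescence; concentration-response curves fitted and classed by quality.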
# KCNH2 WT inh: KCNH2 (human, wildtype) channel inhibition; Q12809; U2OS, BacMam KCNH2, thallium flux FluxOr; active compounds read low; activity change, % at 1.84 µM; hit rate 0.37% among 340,000;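 active = maximum activity change below -70%; inconclusive = maximum activity change between -70% and -50%; inactive = maximum activity change above -50%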; note: % is set by controls: 0 for no effect and ±100 for the full control effect
# Target sequence (Q12809 whole entry, looked up): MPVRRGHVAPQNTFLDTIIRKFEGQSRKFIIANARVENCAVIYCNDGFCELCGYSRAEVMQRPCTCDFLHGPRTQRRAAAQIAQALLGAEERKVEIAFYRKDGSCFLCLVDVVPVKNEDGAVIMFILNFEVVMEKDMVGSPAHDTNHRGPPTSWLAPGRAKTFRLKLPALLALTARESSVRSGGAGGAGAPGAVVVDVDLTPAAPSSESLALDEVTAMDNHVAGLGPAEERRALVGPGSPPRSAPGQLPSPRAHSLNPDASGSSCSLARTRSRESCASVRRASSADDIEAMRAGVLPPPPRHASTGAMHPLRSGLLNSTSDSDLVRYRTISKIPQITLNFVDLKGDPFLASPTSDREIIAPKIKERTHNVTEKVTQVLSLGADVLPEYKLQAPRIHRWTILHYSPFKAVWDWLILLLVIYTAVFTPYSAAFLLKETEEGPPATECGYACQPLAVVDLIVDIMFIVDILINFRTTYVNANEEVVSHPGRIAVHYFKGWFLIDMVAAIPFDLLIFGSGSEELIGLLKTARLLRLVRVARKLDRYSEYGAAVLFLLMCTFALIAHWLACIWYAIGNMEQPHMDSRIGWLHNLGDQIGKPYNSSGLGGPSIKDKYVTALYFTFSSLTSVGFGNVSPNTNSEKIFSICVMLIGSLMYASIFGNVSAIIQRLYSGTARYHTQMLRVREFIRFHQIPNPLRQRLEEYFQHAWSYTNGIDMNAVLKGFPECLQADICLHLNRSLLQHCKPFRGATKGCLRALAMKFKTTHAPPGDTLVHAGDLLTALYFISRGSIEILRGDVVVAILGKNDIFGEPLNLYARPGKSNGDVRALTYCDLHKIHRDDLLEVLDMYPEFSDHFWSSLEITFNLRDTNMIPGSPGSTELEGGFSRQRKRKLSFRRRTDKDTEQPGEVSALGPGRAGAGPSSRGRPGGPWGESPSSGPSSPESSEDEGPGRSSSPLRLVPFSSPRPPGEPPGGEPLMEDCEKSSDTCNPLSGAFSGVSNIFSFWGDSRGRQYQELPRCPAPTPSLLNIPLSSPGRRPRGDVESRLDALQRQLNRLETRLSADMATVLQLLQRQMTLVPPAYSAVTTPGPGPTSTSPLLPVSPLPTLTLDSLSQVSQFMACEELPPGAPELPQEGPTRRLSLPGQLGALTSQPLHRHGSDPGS
#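 U2OS cells were transduced with wild-type KCNH2 virus (2.03 x 10^8 / mL) for 4 h at room temperature, then cultured overnight at 37 C. Thallium flux was read with FluxOr dye. Rate constants were normalized to DMSO controls.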
# * marks the source's active call; other numbers are inactive results; i = inactive; ? = inconclusive; nt = not tested or not shown; [ ] = remark or other dose. In the library only some 1.2% were active in any assay of this set; here they are far more common.
SMILES,KCNH2 3.1 inh,TSG101-PTAP inh,Tb PFK inh,KCNH2 WT inh
CCN1CCN(c2ccc(S(=O)(=O)N3CCCCC3)cc2NC(=O)c2cc3ccccc3o2)CC1,-39,-2%,-5%,-27
COc1cc(N=Nc2ccc(C)cc2S(N)(=O)=O)c(C)cc1N,-5,0%,nt,2
O=C(COC(=O)c1ccccc1C(=O)c1ccc(Cl)cc1)NCCc1ccccc1,-72*,-1%,-5%,-10
COCC(CN1CCN(C2=NS(=O)(=O)c3ccccc32)CC1)OC(=O)c1ccc(OC)cc1 (stereo not drawn),8,-6%,0%,3
CCCCNc1c(-c2ccc(Sc3ccc(OC)cc3)cc2)nc2cc(C)ccn12,-84*,1%,7%,?
Cc1nc(NC(=S)NC(=O)c2ccco2)sc1C(=O)N(C)C,3,-2%,2%,-123*
CN1CCC(=O)N([C@H](CSc2ccc(Br)cc2)c2ccccc2)CC1,-98*,-2%,4%,-7
COc1ccc(C(=O)NCCc2cc3ccc(C)c(C)c3[nH]c2=O)cc1OC,-111*,2%,1%,-11
CN1CCC(N(C)CC(=O)Nc2cccc(Oc3ccccc3)c2)CC1,-95*,-8%,-7%,-2
CN(C)CCCNc1ncnc2sc(-c3ccccc3)cc12,-89*,0%,1%,17
CC(C(=O)N(C)Cc1ccccc1)N1CCN(C/C=C/c2ccccc2)CC1 (stereo not drawn),-96*,0%,0%,15
Cc1ccc(N2CCN(/N=C/c3c(C)nn(-c4ccccc4)c3Cl)CC2)cc1,-90*,-2%,0%,nt
CCOc1ccc(NC(=O)OCCN2CCN(CCc3ccccc3)C(C)C2)cc1 (stereo not drawn),-96*,1%,nt,-3
COc1ccccc1N(C)S(=O)(=O)c1ccc(C(=O)NCC(c2ccco2)N2CCCCC2)cc1 (stereo not drawn),-94*,-12%,nt,4
O=C(NCc1ccco1)C1CCN(c2nc3ccccc3n2Cc2ccc(F)cc2)CC1,-104*,-6%,-2%,-152*
C[C@H]1CN([C@@H](C)CO)C(=O)c2cc(-c3cccc(F)c3)cnc2O[C@H]1CN(C)C(=O)c1cnccn1,-6,nt,nt,-3
O=C(CSc1nc2ccccc2[nH]1)N1CCN(c2ccc(F)cc2)CC1,4,-10%,-11%,16
Cc1ccc(N(CCC#N)C(=O)COC(=O)c2ccccn2)cc1,-2,-1%,-2%,-7
COc1ccc(NC(=O)c2sc3ncnc(N4CCN(c5ccccn5)CC4)c3c2C)cc1Cl,-114*,-1%,-2%,-118*
Cc1ccccc1CN1C(=O)/C(=C\c2ccc(C(=O)NCCN3CCOCC3)cc2)Sc2ccccc21,1,-6%,3%,0
O=C(COc1ccc(-c2ccccc2)cc1)N1CCN(S(=O)(=O)Cc2ccccc2)CC1,-75*,-7%,-2%,-3
COc1ccc(Cc2nnc(NCCO)[nH]c2=O)cc1,16,-2%,0%,-14
CN(C)CCC(=O)N1C/C(=C/c2ccccc2)C(=O)/C(=C\c2ccccc2)C1,-72*,0%,nt,47
COc1ccc(CCNC(=O)CSCc2ccc([N+](=O)[O-])cc2)cc1OC,-206*,-5%,-5%,-129*
CN(CCOc1ccc(Cl)cc1)C(=O)c1cccc(S(=O)(=O)N2CCN(c3ccccc3)CC2)c1,-22,-2%,nt,0
SMILES,KCNH2 3.1 inh,TSG101-PTAP inh,Tb PFK inh,KCNH2 WT inh
Cc1cccc(-n2c(N)cc(=O)nc2SCC(=O)Nc2ccccc2)c1,-179*,-2%,2%,-144*
CCOC(=O)N1CCN(Cc2nc(N)nc(Nc3ccc(OC)cc3)n2)CC1,-32,-2%,2%,10
CSc1ccccc1NC(=O)CN(C)CC(=O)NCc1ccccc1,-1,-1%,1%,-4
Cc1cc(N2CCN(S(=O)(=O)c3ccc(Cl)cc3)CC2)c2ccccc2n1,-95*,-1%,-1%,?
CCN(C[C@H]1N[C@@](CC)(C(=O)OC)[C@H]2C(=O)N(Cc3ccccc3)C(=O)[C@@H]12)S(=O)(=O)c1ccc(OC(F)(F)F)cc1,-13,-2%,3%,-277*
COc1ccc2c(C)cc(=O)[nH]c2c1,-95*,-5%,-2%,-5
O=C(Nc1ccnn1C1CCN(CC2CC=CCC2)CC1)c1ccccc1 (stereo not drawn),-27,-2%,-3%,53
NC(=O)C1CCN(C(=O)C2CCC(=O)N(C3CCCCCC3)C2)CC1 (stereo not drawn),-8,-5%,1%,-9
Cc1ccc(C(=O)Nc2nc(C)c(C(=O)N(C)C)s2)o1,-14,5%,0%,-12
COc1ccc(CCNCC(O)COc2ccc(OC)cc2C(C)(C)C)cc1 (stereo not drawn),-19,-2%,-4%,15
COc1cc(C#N)ccc1OCC(=O)Nc1cccc(S(=O)(=O)N(C)c2ccccc2)c1,-8,nt,nt,1
CCOc1ccc(N(CC(=O)Nc2cc(OC)cc(OC)c2)S(=O)(=O)c2c(C)[nH]c(=O)[nH]c2=O)cc1,16,-4%,-2%,-4
CSc1ccccc1NC(=O)CN(C)CC(=O)Nc1cc(C)ccc1C,-76*,-2%,-2%,i
CCOC(=O)c1csc(NC(=O)CSc2nnnn2-c2ccc3c(c2)OCCO3)n1,-16,2%,-3%,-118*
CCOC(=O)/C(C#N)=C\c1ccc(N2CCN(C/C=C/c3ccccc3)CC2)cc1,-83*,?,5%,-10
COc1ccc(NC(=O)c2sc3nc(C)nc(N4CCN(c5ccccn5)CC4)c3c2C)cc1Cl,-114*,-2%,-11%,-78*
CC(C)c1nnc(NC(=O)C2CCN(C(=O)Nc3ccccc3)CC2)s1,6,-3%,3%,-5
Cc1ccc(Cl)cc1NC(=O)C(NS(=O)(=O)c1cccs1)c1ccccc1 (stereo not drawn),-14,-1%,2%,-119*
Cc1cc(O)ccc1N=Cc1c(C(F)(F)F)[nH][nH]c1=O,-6,-2%,-9%,nt
Nc1cccc(P(=O)(c2ccccc2)c2ccccc2)c1,-11,-6%,0%,1
N#Cc1ccccc1NC(=O)COC(=O)CN1C(=O)C2CCCCC2C1=O (stereo not drawn),4,-5%,0%,-4
COC(=O)c1ccc(OCC2c3cc(OC)c(OC)cc3CCN2C(C)=O)cc1 (stereo not drawn),8,-2%,-2%,-13
OCC[C@H]1C[C@@H](O)[C@H](O)[C@]2(OCc3ccccc32)O1,-89*,-9%,-14%,-3
Cc1ccccc1OCCC(=O)NNC(=O)COc1cccc(F)c1,-5,-12%,-1%,8
O=C1OC(c2ccccc2)(c2cc(Br)ccc2O)c2ccccc21 (stereo not drawn),16,-2%,nt,-3
Cc1ccc(O)c(N/C=C/C(=O)c2ccc(F)cc2)c1,-14,0%,1%,-16

# Screening data as filed in PubChem BioAssay.
